Test system: LXRb:RXRa (NR concentration 270 nM, RXRa partner concentration 90 nM)
Assay: PBM binding z-score (relative to random genomic background probes); higher = stronger binding; sequences stand for … in GC…GCGATTGACAGCGTAGAATGAAGG
Method: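 Protein-binding microarray (Agilent 4x180K custom design, double-stranded 60-nt probes: 5' GC cap, 34-nt variable region, 24-nt constant primer region; full probe sequence given). Purified or IVT nuclear receptor:RXRα heterodimers (3:1 NR:RXRα, mostly 270:90 nM) or homodimers were incubated for 1 h in PBS with 2% milk and no ligand, then detected with Alexa488 antibodies. Fluorescence from o1-orientation probes (~5 replicates averaged) was converted to z-scores against 500 random hg19 background probes. Variable regions are seed direct-repeat (DR0–DR5) sites, all their single-nucleotide variants and half-site ablations.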

Sequence	PBM binding z-score
AATACAGGGTGACTAGGCCAGAGTAGGTACGAAT	0.204
CGAACGAGGTCACCAGGACAGTGAAGAGGTTGGA	4.94
CCTAGTGGGCCAAGGTCATTGATCAGTCAAAGCA	2.79
CGTCCAAAGTCAAAGGTCAGTGAAGAGATGACGG	3.44
CCTACTGGGCCAAAGGTGATTGATTCCAATGCTC	0.206
ATCGAAAGGTCGAAGGTGCGTATACCCACCCGAA	2.33
GCTGCGAGGTCAACTGATGGTCAGCTAAAGCTCG	5.07
TGTCAATGTTCAAAGGTAACGTAAGTATCCACAC	0.772
ATATGTAGGTTAAGCGTCATTCAGGTTGGTTCGC	0.883
TAGCCTAGGTCATTCAGGGGCCAGCATAGAAAGC	3.03
CGTCCGAGGTCATAGGAGGTCAGTGAAGACAGAT	6.8
TCTCGGAGGACACTAAAGGTCAGAGCTCGACATC	3.73
AGTCAAAGTTCAGGACGACGTAACGTAAAGCACG	1.67
GCTGCTAGGTCAACTGATGGCCAGCTAAAGCTCG	1.66
CGTCAAAGATCAAGGTAACGTAACAGAAAGCAGC	0.0744
CCTACTGGGCCATTCAGAGGTCAATGATCATATG	3.64
CGAACTAGGTCACCCAGGACAGTGAATACATTGA	1.93
AATACAGGGTCATCGTACGCCAGAGTACGCACAG	4.92
TCTCGGAGGAAACGAAAGGTCAGAGCTCGACATC	3.1
CCTACTGGGCCAAAGAGGTCATTGATGCCGATAA	3.65

Sequence	PBM binding z-score
CCTACTGGACCAAGGTCATTGATCAGTCAAAGCA	3.46
AATACAGGGTAACTAGGCCAGAGTAGGTACGAAT	0.0448
CCTTAAGGGTCACGAGGTTATAGCACGACGAGCG	5.38
ATATGTAGGTTAGCTGGGGTCCTTCAGACTAGGC	0.853
ATATGTAGTTTATCGGGTCATTCAGTTTGCGCAT	2.94
CGTCAAAGTCCAAGGTAACGTAACAGAAAGCAGC	-0.011
TAGCCTAGGTTATGGGCCAGTATACCACGCGAAC	0.13
CGAACTAGGTCAAAGGACATTGAAAGGCGACGTA	2.06
ATCGAAAGGTCGAAGGTGAGCATACCCACCCGAA	2.79
CGTCCAAGGTCAAGGTCAATGAAAGAGACTCGAA	4.94
CCAACTAGGTCAAAGGACAGTGAAAGGCGACGTA	1.91
CGAACTAGGTCATCCAGGACCGTGAATACATTGA	1.72
AGAATGAGGTCAAGATCAGGGAAACAGAATACAT	5.08
TCTAGTTGGTCACGGAGGTCACAAACGACGGGTA	3.15
GCATATAGGTAATACAAGGTCAAAGTCCGATTGT	5.63
CTATGTAGGTTAAGGGAGTCATTCAGTTTGAAAG	0.642
GCTGCTAGTTCAACTGATGGTCAGCTAAAGCTCG	0.0556
ATATGTAGGTTATCGGGTCATACAGTTTGCGCAT	3
CAAACTAGGTCAAGAGGTCAAAGTTCGCTTCCCG	6.05
AGAATGAGGTTACTAAAGATCAGGGAAACGCTTG	5.45

Source: the supplement of paper PMC6555819
